Assay outcomes (PubChem BioAssay)
Only some compounds are listed: those with a hit (about 1.8% of all), similar ones and a draw of the others.
TLR4-MyD88 BLA = inhibitors of TLR4-MyD88 association in cells, primary screen, cell-based, HeLa CL3-4, BLA complementation, FRET ratio; Toll-like receptor 4 (Homo sapiens) + Myeloid differentiation primary response protein …; HeLa CL3-4 TLR4/MyD88 BLA complementation; inhibition, % at 8.4 µM; hit rate 0.18% among 200,000; AID 861, 2007; in the data active means inhibition above about 25%
TLR9-MyD88 inh = inhibitors of TLR9-MyD88 association in cells, primary screen, cell-based, CHO, BLA complementation, fluorescence. AID 504734, 2011. CCF4 FRET ratio. hit rate 0.21% among 340,000. Toll-like receptor 9 (Homo sapiens) + Myeloid differentiation primary response protein …. inhibition, % at 4.98 µM;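 active means inhibition above the mean over all tested compounds plus 3 SD, cut at about 21% in these data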
LANA-H2A inh = blockers of LANA interaction with H2A/H2B – biochemical, FP readout, HTS, primary screen; inhibition, % (concentration not given with the values); cell-free LANA-H2A/H2B peptide, fluorescence polarization; Protein LANA1 (Human herpesvirus 8 type P (isolate GK18)), Q9QR71; hit rate 0.6% among 320,000; in the data active means inhibition mostly above about 10%, no sharp cut-off; inactive means mostly below about 6.7%
Target sequence (Q9QR71 whole entry, looked up): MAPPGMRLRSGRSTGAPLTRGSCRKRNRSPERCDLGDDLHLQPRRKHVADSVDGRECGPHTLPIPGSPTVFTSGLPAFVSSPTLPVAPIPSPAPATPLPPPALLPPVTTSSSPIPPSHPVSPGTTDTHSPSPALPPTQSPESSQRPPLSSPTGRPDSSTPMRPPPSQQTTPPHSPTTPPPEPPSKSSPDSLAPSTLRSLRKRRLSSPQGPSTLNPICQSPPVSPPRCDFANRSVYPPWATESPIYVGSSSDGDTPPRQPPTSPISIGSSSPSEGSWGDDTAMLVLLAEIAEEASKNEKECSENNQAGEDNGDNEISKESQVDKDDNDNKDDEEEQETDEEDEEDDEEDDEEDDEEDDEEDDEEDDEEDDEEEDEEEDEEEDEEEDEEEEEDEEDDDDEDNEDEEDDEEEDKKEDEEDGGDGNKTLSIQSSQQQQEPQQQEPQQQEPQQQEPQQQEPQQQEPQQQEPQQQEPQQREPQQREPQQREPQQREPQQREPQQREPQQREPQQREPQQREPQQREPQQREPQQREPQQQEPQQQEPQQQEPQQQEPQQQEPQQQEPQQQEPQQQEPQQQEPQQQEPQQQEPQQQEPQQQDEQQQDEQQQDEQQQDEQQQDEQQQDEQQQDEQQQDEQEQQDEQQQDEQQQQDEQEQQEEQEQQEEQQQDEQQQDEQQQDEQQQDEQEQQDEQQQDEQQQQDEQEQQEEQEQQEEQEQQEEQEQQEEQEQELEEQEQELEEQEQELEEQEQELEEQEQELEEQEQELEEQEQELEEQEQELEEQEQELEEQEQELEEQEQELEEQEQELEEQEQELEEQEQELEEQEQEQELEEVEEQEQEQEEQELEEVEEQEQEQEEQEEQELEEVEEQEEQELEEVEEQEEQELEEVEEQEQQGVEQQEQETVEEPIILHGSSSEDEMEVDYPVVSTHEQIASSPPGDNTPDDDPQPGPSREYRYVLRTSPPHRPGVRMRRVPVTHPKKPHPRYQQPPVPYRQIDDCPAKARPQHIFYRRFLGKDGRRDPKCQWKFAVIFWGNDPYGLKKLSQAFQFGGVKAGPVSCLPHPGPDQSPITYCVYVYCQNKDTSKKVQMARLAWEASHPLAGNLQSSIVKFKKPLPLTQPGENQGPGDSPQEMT
HTR2A ag = mouse Htr2a agonists via beta-arrestin recruitment, primary screen, cell-based, luminescence; CHO-K1 mHTR2A beta-arrestin complementation; percent of 30 µM serotonin response; hit rate 0.66% among 360,000; activation, % at 7.6 µM; 5-hydroxytryptamine receptor 2A (Mus musculus), P35363; AID 624169, 2012;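 active means activation above a run cutoff, the mean activation of all tested compounds plus 3 SD, cut at about 14% in these data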
Rtt109 HAT inh = inhibitors of C. albicans Rtt109/Vps75 HAT, primary screen, biochemical, ThioGlo CoA-SH fluorescence, plate reader; Histone acetyltransferase RTT109 (Candida albicans (strain SC5314 / ATCC MYA-2876)), …; hit rate 0.16% among 330,000; inhibition, % at 34.9 µM; purified Rtt109/Vps75, 4 h; AID 540336, 2011;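 active means inhibition of at least 50% in every replicate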
NOD2 RIPK2 PPI = NOD2-RIPK2 binding disruptors in cells, primary screen, fluorescence, CHO cells, BLA complementation; Receptor-interacting serine/threonine-protein kinase 2 (Homo sapiens), O43353; CCF4 ratio; inhibition, % at 4.98 µM; hit rate 0.38% among 360,000; AID 624267, 2012; in the data active means inhibition above about 21%
MOR ag counter = OPRM1 agonists via beta-arrestin recruitment, confirmation, counter-screen for mouse HTR2A agonist project, cell-based, luminescence, single concentration. shares compounds with HTR2A ag. U2OS OPRM1 beta-arrestin PathHunter; DMSO 0%, DAMGO 9.3 µM 100%. activation, % at 9.3 µM. hit rate 5.3% among 2,300. AID 624380, 2012;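 active means mean activation above the mean of DMSO-only wells plus 3 SD, cut at about 0.5% in these data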
m5-HT2A ag conf = mouse HTR2A agonists, beta-arrestin recruitment, confirmation, cell-based, luminescence, CHO-K1 PathHunter, triplicate. DMSO 0%, 30 µM serotonin 100%. AID 624381, 2012. hit rate 19% among 2,300. activation, % at 7.6 µM. shares compounds with HTR2A ag;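 active means mean activation across triplicates above the hit threshold derived in the original primary screen, cut at about 15% in these data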
Large screens that a line does not name were inactive (follow-up assays come after a bar, where shown).

COc1ccc(C2Nc3ccccc3NC3=C2C(=O)CC(C)(C)C3)cc1OC (stereo unspecified)	HTR2A ag 17 (no result: TLR4-MyD88 BLA) | MOR ag counter 0.7 | m5-HT2A ag conf inactive
CC12CCC(C(=O)N(CCCCN3CCN(c4ccccn4)CC3)C1=O)C2(C)C (stereo unspecified)	HTR2A ag 28.0 (no result: TLR4-MyD88 BLA) | MOR ag counter inactive | m5-HT2A ag conf 90.2
COc1ccc(N(CC(=O)NC2CCS(=O)(=O)C2)S(=O)(=O)c2cc(C)ccc2C)cc1 (stereo unspecified)	none (no result: TLR4-MyD88 BLA)
C=C(C)c1cccc(C(C)(C)NC(=O)Nc2ccc(OC)cc2)c1	HTR2A ag 16.9 | MOR ag counter inactive | m5-HT2A ag conf inactive
C[C@@H]1CN([C@H](C)CO)C(=O)c2cc(Br)cnc2O[C@@H]1CN(C)C(=O)Nc1ccccc1	none (no result: TLR4-MyD88 BLA, LANA-H2A inh, Rtt109 HAT inh)
CN(C)S(=O)(=O)NC(=O)C1=C(N2CCCC2)COC1=O	HTR2A ag 23 (no result: TLR4-MyD88 BLA) | MOR ag counter inactive | m5-HT2A ag conf inactive
COc1ccc(C)cc1S(=O)(=O)N(C)CC(=O)NCc1ccco1	HTR2A ag 16 | MOR ag counter inactive | m5-HT2A ag conf inactive
CC(C)CN1CCC(=O)N([C@H](COc2ccccc2)c2ccccc2)CC1	none (no result: TLR4-MyD88 BLA)
COc1cccc(-c2cnc(C(O)c3ccc(OC)c(F)c3)[nH]2)c1 (stereo unspecified)	none (no result: TLR4-MyD88 BLA, TLR9-MyD88 inh, LANA-H2A inh, Rtt109 HAT inh)
CC1CCN(Cc2nnnn2CCCC(=O)NCCc2cnn(C)c2)CC1	HTR2A ag 16 (no result: TLR4-MyD88 BLA) | MOR ag counter inactive | m5-HT2A ag conf inactive
COc1cc(/C=C(/C(=O)c2cccs2)c2nc3ccccc3[nH]2)cc(OC)c1O	none
CCCCNc1c(-c2cccnc2)nc2nc(C)cc(C)n12	HTR2A ag 20 (no result: TLR4-MyD88 BLA, TLR9-MyD88 inh, LANA-H2A inh, Rtt109 HAT inh) | MOR ag counter inactive | m5-HT2A ag conf inactive
O=C(NCCc1ccc(O)c(O)c1)C1COc2ccccc2O1 (stereo unspecified)	HTR2A ag 14 (no result: TLR4-MyD88 BLA) | MOR ag counter inactive | m5-HT2A ag conf 23
CCc1nc2ccc(C(=O)NCCCn3ccnc3)cn2c1N(C)Cc1ccc(OC)cc1	none (no result: TLR4-MyD88 BLA, TLR9-MyD88 inh, LANA-H2A inh, Rtt109 HAT inh)
CCOC(=O)[C@H]1[C@H]2COc3ccccc3[C@@H]2N2C(=O)c3cc(F)c(F)cc3NC(=O)[C@@]12C	HTR2A ag 15 (no result: TLR4-MyD88 BLA) | MOR ag counter inactive | m5-HT2A ag conf inactive
COc1cccc(-c2nc(N3CCCCC3C)c3ccccc3n2)c1O (stereo unspecified)	none
O=C(c1ccccc1F)N1CCN(Cc2nc3sc4c(c3c(=O)[nH]2)CCCC4)CC1	HTR2A ag 15.6 (no result: TLR4-MyD88 BLA) | MOR ag counter inactive | m5-HT2A ag conf inactive
O=C(O)c1cc(O)ccc1N=Nc1ccccc1	none (no result: TLR4-MyD88 BLA)
CNC(=O)/C(C#N)=C/c1c(N2CCN(c3cccc(Cl)c3)CC2)nc2c(C)cccn2c1=O	HTR2A ag 19.2 (no result: TLR4-MyD88 BLA) | MOR ag counter inactive | m5-HT2A ag conf inactive
O=S(=O)(c1ccc(Cl)cc1)c1cnc2ccccc2n1	none
Cc1ccc(C(=O)N/C(=C/c2ccccc2)C(=O)NC(Cc2ccccc2)C(=O)O)cc1 (stereo unspecified)	HTR2A ag 16 | MOR ag counter inactive | m5-HT2A ag conf 42
CC(C)(C)c1ccc(O)c(N=Cc2cc(Br)ccc2O)c1	HTR2A ag 49 | MOR ag counter inactive | m5-HT2A ag conf inactive
COc1ccc(-c2nc3ccc(C)cn3c2CC2CCCCC2)cc1OC	none (no result: TLR4-MyD88 BLA, TLR9-MyD88 inh, LANA-H2A inh, Rtt109 HAT inh)
c1ccc(N2CCN(Cc3ccc4c(c3)OCO4)CC2)nc1	HTR2A ag 31.7 (no result: TLR4-MyD88 BLA, TLR9-MyD88 inh, Rtt109 HAT inh) | MOR ag counter inactive | m5-HT2A ag conf 113.2
O=C(NCCCn1ccnc1)c1ccco1	none
CCS(=O)(=O)Nc1ccc(-c2nc3cccnc3s2)cc1	HTR2A ag 26.9 | MOR ag counter inactive | m5-HT2A ag conf inactive
CCCCC1(CO)C(=O)N(c2ccccc2)N(c2ccccc2)C1=O	none (no result: TLR4-MyD88 BLA)
Cc1ccc(C(O)c2ncc(-c3ccc(F)cc3)[nH]2)c(C)c1 (stereo unspecified)	none (no result: TLR4-MyD88 BLA, TLR9-MyD88 inh, LANA-H2A inh, Rtt109 HAT inh)
COc1cc(CN2C[C@@H](CO)O[C@@H](n3cnc4c(Nc5ccccc5)ncnc43)C2)cc(OC)c1OC	none (no result: TLR4-MyD88 BLA, TLR9-MyD88 inh, LANA-H2A inh, Rtt109 HAT inh)
C[C@@H](c1ccccc1)N1C[C@@H](COCc2ccccc2)Oc2cc(N3CCC[C@@H]3CO)ccc2S1(=O)=O	none (no result: TLR4-MyD88 BLA, TLR9-MyD88 inh, LANA-H2A inh, Rtt109 HAT inh)
CCOc1ccc(NC(=S)NCc2ccc3c(c2)OCO3)cc1	HTR2A ag 15 (no result: TLR4-MyD88 BLA) | MOR ag counter inactive | m5-HT2A ag conf inactive
CC(CCc1ccc(O)cc1)NCCc1ccc(O)c(O)c1 (stereo unspecified)	HTR2A ag 27 (no result: TLR4-MyD88 BLA) | MOR ag counter inactive | m5-HT2A ag conf 120
Cc1nn(-c2ccccc2)c2[nH]c(=O)c(CNc3ccc(N4CCOCC4)cc3)cc12	none
Cc1c(C(=O)NCc2ccccn2)sc(=O)n1Cc1ccc(-c2ccccc2)cc1	HTR2A ag 25 (no result: TLR4-MyD88 BLA, TLR9-MyD88 inh, LANA-H2A inh, Rtt109 HAT inh) | MOR ag counter inactive | m5-HT2A ag conf inactive
CSc1ncccc1C(=O)N(C)CC(=O)Nc1ccc(Cl)cc1	none (no result: TLR4-MyD88 BLA)
CCOC(=O)c1c(NC(=O)CSc2nnc(-c3cccc(C)c3)n2CC)sc(C(C)=O)c1C	none
O=C(c1ccco1)N1N=C(c2cccs2)CC1c1ccco1 (stereo unspecified)	none
COCCNC(=O)C1(C)CCCN(C(=O)COc2ccccc2)C1 (stereo unspecified)	none (no result: TLR4-MyD88 BLA, TLR9-MyD88 inh, LANA-H2A inh, Rtt109 HAT inh)
O=C(OCc1ccc(F)cc1)c1ccc2c(c1)-c1ccccc1C2=O	none
COc1cc(N=Nc2ccc(Br)cc2)cc(C=O)c1O	none (no result: TLR4-MyD88 BLA, LANA-H2A inh, Rtt109 HAT inh)
COC(=O)CSc1ccc(S(=O)(=O)N2CCC(C)CC2)cc1[N+](=O)[O-]	HTR2A ag 17 | MOR ag counter inactive | m5-HT2A ag conf inactive
Cc1ccccc1NC(=O)Cc1nc(COC(=O)COc2cccc(C)c2C)cs1	HTR2A ag 15 (no result: TLR4-MyD88 BLA) | MOR ag counter inactive | m5-HT2A ag conf inactive
CN1CCc2cc3c(c4c2[C@H]1[C@H](O)c1ccccc1-4)OCO3	none
CC(C)COC(=O)N(C)C[C@@H]1OCc2cnnn2CCCC(=O)N([C@@H](C)CO)C[C@H]1C	none (no result: TLR4-MyD88 BLA, LANA-H2A inh, Rtt109 HAT inh)
